Tests used:
Test in all cases: log2 ratio of Biotin-Ahx-Ub-VS probe labelling (fragment/DMSO); higher = less target engagement (more negative = stronger competition), active = hit call of the paper (q ≤ 0.05, log2 ratio ≤ -1)
Details in all cases: compound concentration: 200 uM; treatment time: 3 h
[1] = biological target: T1, USP19 (UniProt O94966)
T1 sequence (whole entry): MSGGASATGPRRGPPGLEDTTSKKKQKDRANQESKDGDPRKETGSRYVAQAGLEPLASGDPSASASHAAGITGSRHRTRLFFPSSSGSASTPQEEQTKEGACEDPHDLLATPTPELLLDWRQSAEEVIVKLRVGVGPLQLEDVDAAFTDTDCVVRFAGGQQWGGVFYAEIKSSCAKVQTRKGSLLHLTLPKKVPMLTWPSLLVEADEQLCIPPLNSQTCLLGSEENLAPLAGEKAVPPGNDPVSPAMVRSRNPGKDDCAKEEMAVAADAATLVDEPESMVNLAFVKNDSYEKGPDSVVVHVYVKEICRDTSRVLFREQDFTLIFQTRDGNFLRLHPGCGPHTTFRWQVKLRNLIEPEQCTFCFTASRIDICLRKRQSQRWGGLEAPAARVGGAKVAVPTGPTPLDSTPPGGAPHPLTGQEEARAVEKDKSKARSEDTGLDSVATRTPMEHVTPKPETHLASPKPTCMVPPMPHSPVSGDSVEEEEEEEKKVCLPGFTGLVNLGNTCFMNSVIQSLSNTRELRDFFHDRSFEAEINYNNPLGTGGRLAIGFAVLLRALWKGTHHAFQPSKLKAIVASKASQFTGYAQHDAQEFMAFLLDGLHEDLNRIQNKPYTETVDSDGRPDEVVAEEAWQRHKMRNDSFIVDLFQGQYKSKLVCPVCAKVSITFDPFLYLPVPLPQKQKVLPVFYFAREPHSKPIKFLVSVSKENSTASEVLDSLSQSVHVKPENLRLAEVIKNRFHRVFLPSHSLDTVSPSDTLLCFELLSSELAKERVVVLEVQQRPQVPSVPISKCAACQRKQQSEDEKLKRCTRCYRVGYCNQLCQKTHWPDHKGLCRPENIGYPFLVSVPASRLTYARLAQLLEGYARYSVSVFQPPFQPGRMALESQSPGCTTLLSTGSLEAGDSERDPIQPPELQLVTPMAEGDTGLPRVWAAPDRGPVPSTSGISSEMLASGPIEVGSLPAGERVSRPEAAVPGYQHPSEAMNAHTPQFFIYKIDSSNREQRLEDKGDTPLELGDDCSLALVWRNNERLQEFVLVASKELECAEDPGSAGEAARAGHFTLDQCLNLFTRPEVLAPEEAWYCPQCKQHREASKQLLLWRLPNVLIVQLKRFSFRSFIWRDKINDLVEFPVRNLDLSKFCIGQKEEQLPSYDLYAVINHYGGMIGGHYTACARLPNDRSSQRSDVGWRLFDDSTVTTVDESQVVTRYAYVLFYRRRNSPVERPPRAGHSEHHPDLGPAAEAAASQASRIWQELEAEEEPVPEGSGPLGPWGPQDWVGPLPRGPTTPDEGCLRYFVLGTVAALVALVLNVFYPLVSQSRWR
In short: (§1)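 Labelled DUBs from HEK293T lysate were NeutrAvidin-enriched, digested with LysC and trypsin, and run by diaPASEF LC-MS/MS. Before that, each 495 µg sample in Tris/CHAPS/IGEPAL buffer with protease inhibitors was treated in triplicate with fragment at 200 µM or vehicle for 3 h, then with Biotin-Ahx-Ub-VS at 0.5 µM final for 1 h. Values are average log2 ratios of fragment over vehicle by unpaired t-test, based on global-median-normalised Spectronaut label-free quantities from proteins with ≥2 unique peptides.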

[2] = biological target: USP24 (UniProt Q9UPU5)
Sequence of USP24 (Q9UPU5 whole entry): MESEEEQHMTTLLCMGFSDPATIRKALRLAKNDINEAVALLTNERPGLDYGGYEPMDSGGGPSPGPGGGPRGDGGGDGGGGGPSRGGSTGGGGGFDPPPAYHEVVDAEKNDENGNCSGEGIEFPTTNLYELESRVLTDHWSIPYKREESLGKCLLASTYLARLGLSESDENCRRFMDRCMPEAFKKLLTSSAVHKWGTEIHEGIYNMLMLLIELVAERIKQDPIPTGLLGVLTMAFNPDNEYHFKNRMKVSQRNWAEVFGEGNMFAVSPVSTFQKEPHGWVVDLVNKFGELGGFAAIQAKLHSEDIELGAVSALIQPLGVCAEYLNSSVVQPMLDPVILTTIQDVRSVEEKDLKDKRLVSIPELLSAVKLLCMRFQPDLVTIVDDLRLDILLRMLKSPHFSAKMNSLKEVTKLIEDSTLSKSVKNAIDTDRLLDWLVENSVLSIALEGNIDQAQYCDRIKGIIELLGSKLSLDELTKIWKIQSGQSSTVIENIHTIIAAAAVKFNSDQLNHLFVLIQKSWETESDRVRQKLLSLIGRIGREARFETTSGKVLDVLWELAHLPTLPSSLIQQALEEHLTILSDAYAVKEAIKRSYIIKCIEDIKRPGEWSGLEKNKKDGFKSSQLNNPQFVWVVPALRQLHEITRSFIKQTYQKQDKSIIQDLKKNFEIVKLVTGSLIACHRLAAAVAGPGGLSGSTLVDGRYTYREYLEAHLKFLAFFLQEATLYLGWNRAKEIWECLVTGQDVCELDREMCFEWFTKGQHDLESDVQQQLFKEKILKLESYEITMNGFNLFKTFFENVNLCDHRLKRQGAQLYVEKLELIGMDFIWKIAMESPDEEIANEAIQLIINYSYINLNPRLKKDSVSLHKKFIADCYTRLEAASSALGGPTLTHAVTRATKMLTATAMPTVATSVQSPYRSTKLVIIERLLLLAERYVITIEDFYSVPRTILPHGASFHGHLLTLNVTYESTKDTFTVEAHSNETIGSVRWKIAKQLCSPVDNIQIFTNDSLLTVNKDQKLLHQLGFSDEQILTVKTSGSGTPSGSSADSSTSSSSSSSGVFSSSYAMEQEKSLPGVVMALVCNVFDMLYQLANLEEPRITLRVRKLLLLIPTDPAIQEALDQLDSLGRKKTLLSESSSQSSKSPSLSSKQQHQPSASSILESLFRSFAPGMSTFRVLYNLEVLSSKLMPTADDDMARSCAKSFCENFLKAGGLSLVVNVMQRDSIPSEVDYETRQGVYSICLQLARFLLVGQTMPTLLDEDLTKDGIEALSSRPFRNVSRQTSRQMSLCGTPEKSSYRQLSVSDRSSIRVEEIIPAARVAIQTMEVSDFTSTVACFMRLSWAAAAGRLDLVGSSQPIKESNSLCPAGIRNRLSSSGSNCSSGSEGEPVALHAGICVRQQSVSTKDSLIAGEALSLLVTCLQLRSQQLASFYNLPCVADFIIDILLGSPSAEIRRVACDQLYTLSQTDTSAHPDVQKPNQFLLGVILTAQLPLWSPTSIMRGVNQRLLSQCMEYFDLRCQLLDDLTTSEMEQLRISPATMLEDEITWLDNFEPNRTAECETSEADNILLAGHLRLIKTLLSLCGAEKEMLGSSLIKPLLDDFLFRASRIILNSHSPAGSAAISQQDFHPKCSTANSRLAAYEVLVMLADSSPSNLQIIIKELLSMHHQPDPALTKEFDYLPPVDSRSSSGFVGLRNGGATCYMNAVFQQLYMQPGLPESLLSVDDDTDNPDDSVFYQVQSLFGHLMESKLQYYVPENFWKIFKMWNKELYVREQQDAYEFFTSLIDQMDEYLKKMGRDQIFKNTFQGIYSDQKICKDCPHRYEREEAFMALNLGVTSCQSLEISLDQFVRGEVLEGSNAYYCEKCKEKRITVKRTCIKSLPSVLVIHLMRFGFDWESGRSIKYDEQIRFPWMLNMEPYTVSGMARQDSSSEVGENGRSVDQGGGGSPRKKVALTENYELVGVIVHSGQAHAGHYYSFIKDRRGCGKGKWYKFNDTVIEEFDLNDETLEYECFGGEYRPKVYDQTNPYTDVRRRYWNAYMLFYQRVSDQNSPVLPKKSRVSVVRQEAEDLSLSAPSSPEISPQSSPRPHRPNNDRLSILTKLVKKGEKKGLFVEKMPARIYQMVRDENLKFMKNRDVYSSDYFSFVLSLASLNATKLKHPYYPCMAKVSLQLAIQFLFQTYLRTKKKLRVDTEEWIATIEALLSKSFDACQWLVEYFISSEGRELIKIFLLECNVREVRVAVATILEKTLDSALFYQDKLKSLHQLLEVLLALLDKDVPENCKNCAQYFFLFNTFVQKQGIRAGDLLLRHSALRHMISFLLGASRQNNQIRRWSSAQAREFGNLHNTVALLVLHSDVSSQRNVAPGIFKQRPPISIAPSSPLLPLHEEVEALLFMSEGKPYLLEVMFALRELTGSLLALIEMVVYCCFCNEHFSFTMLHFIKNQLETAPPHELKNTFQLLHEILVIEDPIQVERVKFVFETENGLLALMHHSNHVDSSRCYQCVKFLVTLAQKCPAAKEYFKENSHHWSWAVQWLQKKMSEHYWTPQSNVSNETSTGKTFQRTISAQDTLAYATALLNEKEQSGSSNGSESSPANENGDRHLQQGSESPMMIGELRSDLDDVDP
In short: as §1

[3] = biological target: T2, USP25 (UniProt Q9UHP3)
T2 sequence (whole entry): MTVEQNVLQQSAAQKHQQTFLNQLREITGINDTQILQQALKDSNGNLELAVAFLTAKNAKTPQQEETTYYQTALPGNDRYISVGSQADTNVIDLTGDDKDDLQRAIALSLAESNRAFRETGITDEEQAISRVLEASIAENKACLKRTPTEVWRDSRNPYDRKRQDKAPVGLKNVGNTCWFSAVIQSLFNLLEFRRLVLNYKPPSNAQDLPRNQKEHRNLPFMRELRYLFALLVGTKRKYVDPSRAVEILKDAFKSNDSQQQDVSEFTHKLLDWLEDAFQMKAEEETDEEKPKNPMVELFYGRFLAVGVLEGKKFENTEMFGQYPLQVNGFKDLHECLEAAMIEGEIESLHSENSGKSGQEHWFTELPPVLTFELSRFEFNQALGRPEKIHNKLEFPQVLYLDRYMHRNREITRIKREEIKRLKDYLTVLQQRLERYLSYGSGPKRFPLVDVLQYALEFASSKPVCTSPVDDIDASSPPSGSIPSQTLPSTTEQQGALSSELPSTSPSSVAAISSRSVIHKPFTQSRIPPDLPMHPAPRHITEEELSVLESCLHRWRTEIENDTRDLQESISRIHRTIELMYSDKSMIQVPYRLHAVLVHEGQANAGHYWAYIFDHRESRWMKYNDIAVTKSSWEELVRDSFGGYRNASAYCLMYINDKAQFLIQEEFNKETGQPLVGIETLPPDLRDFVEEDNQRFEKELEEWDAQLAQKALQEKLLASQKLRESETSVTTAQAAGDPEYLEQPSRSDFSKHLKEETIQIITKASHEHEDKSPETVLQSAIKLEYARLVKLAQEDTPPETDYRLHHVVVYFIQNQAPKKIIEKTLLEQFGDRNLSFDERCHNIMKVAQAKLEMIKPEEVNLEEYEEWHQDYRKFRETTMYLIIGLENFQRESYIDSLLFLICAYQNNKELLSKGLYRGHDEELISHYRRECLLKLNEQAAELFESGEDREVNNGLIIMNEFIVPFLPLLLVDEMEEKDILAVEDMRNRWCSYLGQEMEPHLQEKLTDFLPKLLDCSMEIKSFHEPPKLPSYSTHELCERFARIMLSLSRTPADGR
In short: as §1

[4] = biological target: T3, USP28 (UniProt Q96RU2)
T3 sequence (whole entry): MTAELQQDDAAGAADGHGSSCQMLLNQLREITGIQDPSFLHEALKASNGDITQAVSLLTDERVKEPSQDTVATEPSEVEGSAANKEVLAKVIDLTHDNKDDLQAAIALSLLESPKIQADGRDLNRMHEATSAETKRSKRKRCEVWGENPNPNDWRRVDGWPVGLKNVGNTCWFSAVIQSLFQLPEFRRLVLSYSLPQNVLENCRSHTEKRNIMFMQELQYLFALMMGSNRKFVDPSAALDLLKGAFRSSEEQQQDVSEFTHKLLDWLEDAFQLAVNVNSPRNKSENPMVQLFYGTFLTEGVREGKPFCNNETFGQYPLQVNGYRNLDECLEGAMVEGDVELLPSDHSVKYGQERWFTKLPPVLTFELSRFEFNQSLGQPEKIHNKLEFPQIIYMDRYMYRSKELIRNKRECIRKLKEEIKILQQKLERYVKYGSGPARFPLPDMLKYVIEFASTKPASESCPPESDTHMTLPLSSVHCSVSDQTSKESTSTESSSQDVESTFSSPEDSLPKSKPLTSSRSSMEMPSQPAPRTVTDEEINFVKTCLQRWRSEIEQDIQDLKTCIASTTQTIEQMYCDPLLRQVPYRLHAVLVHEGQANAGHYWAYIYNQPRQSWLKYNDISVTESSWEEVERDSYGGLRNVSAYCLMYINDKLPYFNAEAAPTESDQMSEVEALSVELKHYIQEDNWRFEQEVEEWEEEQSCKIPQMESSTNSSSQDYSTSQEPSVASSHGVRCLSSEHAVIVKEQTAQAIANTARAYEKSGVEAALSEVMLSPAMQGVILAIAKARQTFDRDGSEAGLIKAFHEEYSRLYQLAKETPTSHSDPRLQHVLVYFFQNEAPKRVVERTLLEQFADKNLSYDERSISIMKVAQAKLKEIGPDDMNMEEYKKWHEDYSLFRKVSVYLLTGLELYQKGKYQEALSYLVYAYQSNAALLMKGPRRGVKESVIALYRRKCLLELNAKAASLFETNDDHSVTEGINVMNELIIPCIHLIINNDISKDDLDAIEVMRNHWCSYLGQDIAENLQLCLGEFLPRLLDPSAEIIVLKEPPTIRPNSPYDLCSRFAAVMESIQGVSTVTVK
In short: as §1

Measured: log2 ratio of Biotin-Ahx-Ub-VS probe labelling

O=C(CCl)NCCc1cccc2ccccc12
inactive: [1] 0.0202 | [2] -0.0928 | [3] -0.0781 | [4] -0.212
